Cav3 T inh – Cav3.2 calcium influx blockers – cell-based, Fluo-4 calcium fluorescence, FDSS, MLSMR library, primary screen; AID 449739, 2010; 4% of 100,000 active; B-score at 10 µM; Cav3.2-expressing cells; stronger effect = lower value;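 active = single-dose well whose peak fluorescence ratio is a statistical outlier from its plate by either plate-standardised score or position-corrected B-score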
CYP2C9 activ – human CYP2C9 activators, primary screen, biochemical, luminescence | Cytochrome P450 2C9 (Homo sapiens), P11712 | recombinant CYP2C9, luciferin-H conversion; stronger effect = higher value; factor 1 = untreated enzyme, 0 = blocked | activation factor at 5 µM | 1.4% of 96,000 active | AID 1024, 2008;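 active = activation factor of 2 or more for CYP2C9 at a 5 µM dose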;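 note: 0 = sulfaphenazole-blocked wells and 1 = vehicle-only wells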
CYP2C19 activ – human CYP2C19 activators, primary screen, biochemical, luminescence; 96,000 tested, under 10 active; activation factor at 5 µM; AID 1025, 2008; recombinant CYP2C19, luciferin-H EGE luminescence; stronger effect = higher value; 0 = fully inhibited enzyme, 1 = untreated enzyme;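 active = activation factor of at least 2 at 5 µM in the primary screen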;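 note: 0 = wells with 2.5 mM tranylcypromine and 1 = vehicle-only wells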
Target sequence (P33261 whole entry, looked up): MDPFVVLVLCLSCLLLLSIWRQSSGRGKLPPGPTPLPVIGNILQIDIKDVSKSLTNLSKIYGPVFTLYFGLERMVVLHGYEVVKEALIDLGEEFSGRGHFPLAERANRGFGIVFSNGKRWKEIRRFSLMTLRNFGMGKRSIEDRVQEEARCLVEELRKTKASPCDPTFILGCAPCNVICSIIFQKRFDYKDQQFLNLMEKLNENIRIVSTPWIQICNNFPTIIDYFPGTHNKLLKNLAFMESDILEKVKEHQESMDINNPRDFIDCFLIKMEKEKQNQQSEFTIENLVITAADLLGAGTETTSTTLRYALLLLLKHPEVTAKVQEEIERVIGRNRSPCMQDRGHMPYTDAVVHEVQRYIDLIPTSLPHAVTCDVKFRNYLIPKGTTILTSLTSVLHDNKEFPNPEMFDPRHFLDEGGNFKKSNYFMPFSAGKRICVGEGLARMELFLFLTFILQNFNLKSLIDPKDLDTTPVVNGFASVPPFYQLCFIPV
CYP2C9 inh – blockers of cytochrome P450 2C9 activity – biochemical, luminescence, ADME assay, primary screen; P11712; CYP2C9 Supersomes, luciferin-H conversion; inhibition, % at 5 µM; 20% of 96,000 active;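 active = blocking of liver enzyme CYP2C9 beyond about 50% at 5 µM, limit read from the data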
CYP2C19 inhib – blockers of cytochrome P450 2C19 activity – biochemical, luminescence, ADME assay, primary screen; P33261; CYP2C19 Supersomes, luciferin-H EGE luminescence, 30 min; inhibition, % at 5 µM; 21% of 96,000 active; AID 778, 2007;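 active = CYP2C19 inhibition above a set limit at 5 µM in the primary screen, cut at about 50% in these data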;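 note: plate controls were negative control wells for no effect and 2.5 mM tranylcypromine positive control for full effect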
* marks the source's active call; other numbers are inactive results; / = not tested or not shown. An excerpt weighted towards active compounds, which were near 27% of everything screened.

SMILES	Cav3 T inh	CYP2C9 activ	CYP2C19 activ	CYP2C9 inh	CYP2C19 inhib
CCOC(=O)c1[nH]c(C)c(C(=O)NCc2cccnc2)c1C	0.81	1.2	1	-17	0
Cc1oc(-c2ccccc2Cl)nc1CSCC(=O)N1CCCC1	-0.4	0.8	0.1	17	93*
CC(=O)n1cc([C@H]2C=C(C(=O)N3CCN(Cc4ccc5c(c4)OCO5)CC3)O[C@@H](OCCCCO)C2)c2ccccc21	-0.4	/	/	/	/
Cc1nn(-c2ccccc2)c(C)c1C(=O)OCC(=O)c1c(N)n(CC(C)C)c(=O)n(C)c1=O	-3.8*	0.4	0.6	61*	39
Cc1ccccc1Cn1ccc(NC(=O)c2cnn3cccnc23)n1	-0.54	0.5	0.5	50*	45
COc1cc([N+](=O)[O-])ccc1N/C=C/C(=O)c1cccs1	-0.82	0.8	0.8	17	24
O=C(C[n+]1cccc(NC(=O)c2ccccc2)c1)c1ccc(NC(=O)c2ccccc2)cc1	/	1	0.9	4	13
O=S(=O)(Nc1nc2ccccc2nc1Nc1ccc2c(c1)OCCO2)c1cccs1	-3.8*	0.1	0.9	93*	14
CCOc1cccc(-c2nnc3sc(COc4ccccc4)nn23)c1	-0.14	1	1.1	5	-5
N#CCc1ccc(C(=O)c2ccccc2F)s1	0.51	1	0.7	4	25
CCOc1cc(CO)cc(Br)c1OCC(=O)O	-0.014	/	/	/	/
Cc1ccc(CSc2nc3c(c(N(C)C)n2)CCCC3)cc1	-1.7	0.4	0.1	56*	93*
C/C(=N\NC(=O)CN1CCOCC1)C(C)(C)C	0.68	1.1	1.1	-9	-8
CCCCCCN=C(C)C1=C(O)C(C(=O)OC)C(C)(C)CC1=O (configuration not stated)	0.032	0.8	0.5	24	46
Cc1ccc(-c2ccc(/C=N/NC(=S)Nc3ccccc3)o2)cc1[N+](=O)[O-]	-0.054	0.5	0.3	53*	65*
COc1ccc(OC)c(C(=O)COC(=O)c2ccc(C)o2)c1	0.21	1.9	0.1	-87	93*
O=C(Nc1cc(Sc2nc3ccccc3s2)cc([N+](=O)[O-])c1)c1ccccc1F	-1.3	0.3	0.6	71*	36
CC(C)(C)NC(=O)C(c1ccncc1)N(Cc1cccs1)C(=O)Cn1nnc(-c2cccs2)n1 (configuration not stated)	-1	0.1	0.1	92*	92*
O=C(c1cccs1)N1CCC(c2ccccc2)C1 (configuration not stated)	0.31	0.2	0	81*	98*
Cc1ccc(NC(=O)c2oc3ccccc3c2NC(=O)c2ccc3c(c2)OCO3)cc1	-0.43	0.5	1.1	51*	-12
COc1ccc(N(CC(=O)Nc2cc(OC)ccc2OC)S(=O)(=O)c2c(C)nn(C)c2C)cc1	/	0.2	0.2	84*	76*
O=S(=O)(c1ccc(Br)cc1)N1CCCC1c1nc2ccccc2s1 (configuration not stated)	-4.6*	/	/	/	/
COc1ccc(OC)c(NC(=O)CSC2=C(C#N)C(c3ccco3)C3=C(CCCC3=O)N2)c1 (configuration not stated)	0.53	0.1	0.2	86*	84*
O=C(/C=C(\c1ccc(Cl)cc1)n1cncn1)c1ccc(Cl)cc1	0.68	0.9	0.1	8	90*
COC(=O)C(C(=O)Nc1ccc(OC)cc1)C1CCCCCC1 (configuration not stated)	-0.66	0.3	0.1	69*	92*
SMILES	Cav3 T inh	CYP2C9 activ	CYP2C19 activ	CYP2C9 inh	CYP2C19 inhib
COCCn1c(SCCCC(=O)c2ccc(Br)cc2)nnc1-c1ccncc1	/	0.2	0.1	85*	94*
CN(C)c1nc2n(c(=S)n1)CCS2	-0.32	1.1	1	-9	-3
Cc1nnc2ccc(Oc3ccc(-c4ccccc4)cc3)nn12	-1.3	0.8	0.8	22	16
Cn1nc(C(F)(F)F)c(C(=O)Nc2ccc(F)cc2F)c1Sc1cccc(C(F)(F)F)c1	/	0.4	0.1	60*	87*
CCOC(=O)c1nnn(-c2nonc2N)c1CNC(C)C	0.11	0.9	0.5	11	49
O=C1c2ccccc2C(Nc2ccccc2)N1c1ccc(Cl)cn1 (configuration not stated)	-0.13	1	1	-2	3
Cc1cc(C)c(S(=O)(=O)N(CC(=O)NCc2cccnc2)C2CCCCC2)c(C)c1	-1.7	0.1	0	94*	99*
COc1ccc(-c2nn(-c3ccccc3)cc2C2CC(c3cccs3)=NN2C(=O)CCCC(=O)O)cc1 (configuration not stated)	/	0.9	1.1	8	-6

Compound activity from PubChem BioAssay.
